Hits are enriched below; roughly 3.7% of the tested compounds scored in any of these assays.
BoNT F protease = blocks Botulinum neurotoxin F light chain protease. Multiplex microsphere protease cleavage assay, flow cytometry. inhibition, % at 10 µM. 360,000 compounds, 0.22% hits; in the data active means inhibition above about 35%, passing the limit was not always enough; inconclusive means no clear call, values can overlap the other calls
Anthrax LF prot = blocks Bacillus anthracis lethal factor protease; P15917; multiplex microsphere protease cleavage assay, LF; inhibition, % at 10 µM; 360,000 compounds, 0.12% hits
Vc quorum ag = inducers of Vibrio cholerae quorum light production without autoinducers | V. cholerae BH1578 lux reporter, luminescence, 6 h | 350,000 compounds, 0.16% hits | activation, % at 18.7 µM; in the data active means activation mostly above about 9.7%, no sharp cut-off; inconclusive means no clear call, values can overlap the other calls; inactive means mostly below about 3.7%
BoNT A protease = BoNT A light chain protease inhibition. multiplex microsphere protease substrate cleavage, flow cytometry. inhibition, % at 10 µM. 360,000 compounds, 0.17% hits
BJeLR viability = kills HRASV12-expressing BJeLR cells; BJeLR (HRASV12) viability, CellTiter-Glo ATP luminescence, 48 h; inhibition, % (concentration not given with the values); 300,000 compounds, 0.17% hits; in the data active means inhibition above about 50%; inconclusive means no clear call, values can overlap the other calls
Autofluor counter = flagged as autofluorescent in microsphere protease counterscreen. compound autofluorescence counterscreen, microsphere flow cytometry; active compounds read high. fluorescence intensity (concentration not given with the values). 360,000 compounds, 3.1% hits; in the data active means fluorescence intensity above about 16000; inconclusive means no clear call, values can overlap the other calls
Hits are given with their value; 0 = inactive; ? = inconclusive; - = no result shown. Unless noted, no stated cut-off is given here; in the data, active means inhibition above about 30%; inconclusive means no clear call, values can overlap the other calls; inactive means below that.

SMILES	BoNT F protease	Anthrax LF prot	Vc quorum ag	BoNT A protease	BJeLR viability	Autofluor counter
O=C(NCc1ccncc1)[C@@H]1CCCN1C(=O)[C@H]1CCCN1C(=O)c1cccc(Cl)c1	0	0	-	0	-	0
O=C(c1cccc(F)c1)N1CCN(S(=O)(=O)c2ccc(C(F)(F)F)cc2)CC1	0	0	0	?	0	22916
COc1ccc(NC(=O)C2(C)CCN2Cc2ccccc2Cl)cc1OC (stereo not drawn)	0	0	0	0	-	0
Cc1cccc(NC(=O)c2cnc3n(c2=O)CCS3)c1	0	0	0	?	0	20823
Nc1nc(N=Nc2ccc(O)cc2)cc(=O)[nH]1	0	0	0	0	-	0
COc1cc(/C=C2\CCC(C)C3=C(c4cc(OC)c(OC)c(OC)c4)C(C#N)=C(N)OC32)cc(OC)c1OC (stereo not drawn)	0	0	0	0	-	0
CCCCCCN1C[C@@H](n2cc(COC(=O)c3ccccc3)nn2)[C@H](O)C[C@@H]1c1ccc(Cl)cc1	0	0	0	0	-	0
CCc1ccc(CCC(=O)Nc2nnc(CC)s2)o1	0	0	0	0	0	16177
O=C(Oc1ccc(=O)n(-c2ccccc2)n1)c1ccc(Cl)cc1	0	0	0	0	0	0
COc1cccc(OC)c1OCCCc1c(C)n[nH]c1C	0	0	0	0	0	0
COc1ccc(C2C(C#N)=C(C)NC3=C2C(=O)c2ccccc23)cc1 (stereo not drawn)	0	0	0	0	0	0
O=C(O)Cn1c(-c2cscn2)nc2ccccc21	0	0	0	0	0	0
O=C(CNCC1CCCO1)Nc1ccccc1N1CCOCC1 (stereo not drawn)	0	0	0	0	0	22897
COc1cccc(/C=N/n2c(=S)n(C)c3cc(C)c(C)cc32)c1OC	0	0	0	?	0	22389
CCCNc1cc(C)c(C#N)c2nc3ccccc3n12	0	0	0	0	-	0
Cc1ccc(CNc2ncnc3c2cnn3-c2ccccc2)cc1	0	0	0	0	0	16965
CCCCOc1ncnc2c1[nH]c1ccc(OCC)cc12	0	0	0	0	0	18958
CCOC(=O)c1c(-c2ccc(C)o2)csc1NC(=O)CN(C)CC(=O)Nc1ccc(C)cc1	0	0	0	0	0	20236
Cc1ccn2c(NCc3ccc4c(c3)OCO4)c(-c3ccc(O)cc3)nc2c1	0	0	0	0	0	17253
Cc1ccc(N2CCN(S(=O)(=O)N(C)C)CC2)cc1C	0	0	0	0	0	0
Cn1ccnc1SCC(=O)Nc1cccc2ccccc12	0	0	0	0	0	19695
CCOC(=O)c1ccc(COC(=O)c2ccc3c(c2)-c2ccccc2C3=O)cc1	0	0	0	0	0	0
O=C(NCc1ccccc1)c1cc(C2CCCN(S(=O)(=O)c3ccccc3)C2)on1 (stereo not drawn)	0	0	0	0	-	0
Cc1ccccc1CNC(=O)c1csc([C@@H]2C[C@H](O)[C@@H](CO)O2)n1	0	0	0	0	-	0
CN(C)/C=N/c1ncc(C(=O)c2ccc(Cl)cc2)s1	0	0	0	0	0	22056
SMILES	BoNT F protease	Anthrax LF prot	Vc quorum ag	BoNT A protease	BJeLR viability	Autofluor counter
COC(=O)c1ccc(C(=O)OC)c(NC2=NS(=O)(=O)c3ccccc32)c1	0	0	0	0	0	23866
CNC(=O)C[C@H]1C(=O)N(C2CCCCC2)C[C@@H]1c1ccc(Br)cc1	0	0	0	0	-	0
CCn1c(CNC(=O)c2cccs2)nnc1SCC(=O)Nc1ccc(Cl)cc1	0	0	0	0	0	17189
COC(=O)c1ccccc1NC(=O)Oc1ccc(F)cc1	0	0	0	0	0	16560
Cc1ccccc1N=C(c1ccccc1)C1C(=O)c2ccccc2C1=O	0	0	-	0	-	0
O=C(Nc1ccsc1C(=O)O)c1ccccc1	0	0	0	0	0	0
O=C(CN1C(=O)NC2(CCCC2)C1=O)N1CCN(C(=O)c2ccco2)CC1	0	0	0	0	0	19470
COc1ccc(-c2noc(CN3CCCCC3)n2)cc1OC	0	0	0	0	0	21443
COc1ccc(C(=O)Nc2ccc3c(c2)nc(CCNC(C)=O)n3C)cc1	0	0	0	0	0	20535
CSc1ccc(-c2cc3c(c4c2ccn4C)C2CCC3C2)cc1 (stereo not drawn)	0	0	-	0	-	0
